Source: PubChem BioAssay AID1159580 (chemical genetic matrix, 2015)
About 2,000 (36%) of roughly 5,500 compounds were called active. Another 18% or so got no clear call; they are omitted. Rule as the data show it: active = normalized growth mostly below about 0.91 (no sharp cut-off); inconclusive = no clear call, values can overlap the other calls; inactive = mostly above about 0.92. This is one part of the list.

Experiment: chemical genetic growth profiling, strain panel (AID 1159580);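 also: tested at 20 µM; growth read once vehicle control cultures reached saturation at 30 °C; 1 = growth at the plate median or of vehicle wells; lower values mean less growth of the strain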
Details: S. cerevisiae deletion strains, growth OD

Measured: normalized growth

Cn1c([N+](=O)[O-])cnc1COC(N)=O
inactive: locus YAL013W, strain DEP1, active compounds read low 1.01 | locus YAL021C, strain ccr4, active compounds read low 1.01 | locus YAL026C, strain drs2, active compounds read low 1.02 | locus YAL030W, strain snc1, active compounds read low 1 | locus YBL061C, strain skt5, active compounds read low 1.01 | locus YBR009C, strain hhf1, active compounds read low 0.978 | locus YBR021W, strain FUR4, active compounds read low 1.02 | locus YBR023C, strain chs3, active compounds read low 1.01 | locus YBR171W, strain sec66, active compounds read low 1.01 | locus YBR229C, strain ROT2, active compounds read low 1.01 | locus YBR231C, strain swc5, active compounds read low 0.992 | locus YBR279W, strain paf1, active compounds read low 1 | locus YCL011C, strain gbp2, active compounds read low 1.01 | locus YCL016C, strain dcc1, active compounds read low 1.01 | locus YCL029C, strain bik1, active compounds read low 0.993 | locus YCL069W, strain vba3, active compounds read low 0.987 | locus YCR088W, strain abp1, active compounds read low 1.01 | locus YDL005C, strain med2, active compounds read low 1.01 | locus YDL035C, strain GPR1, active compounds read low 1.02 | locus YDL040C, strain nat1, active compounds read low 0.997 | locus YDL074C, strain BRE1, active compounds read low 1.02 | locus YDL101C, strain DUN1, active compounds read low 1.02 | locus YDL134C, strain PPH21, active compounds read low 1 | locus YDL185W, strain tfp1, active compounds read low 0.978 | locus YDL192W, strain arf1, active compounds read low 0.984 | locus YDR001C, strain nth1, active compounds read low 1 | locus YDR069C, strain doa4, active compounds read low 0.984 | locus YDR101C, strain arx1, active compounds read low 0.986 | locus YDR137W, strain rgp1, active compounds read low 1.04 | locus YDR150W, strain NUM1, active compounds read low 1 | locus YDR159W, strain sac3, active compounds read low 0.983 | locus YDR162C, strain NBP2, active compounds read low 1.01 | locus YDR195W, strain ref2 1.01 | locus YDR297W, strain sur2, active compounds read low 1.02 | locus YDR318W, strain mcm21, active compounds read low 0.985 | locus YDR334W, strain swr1, active compounds read low 1 | locus YDR335W, strain msn5, active compounds read low 1.01 | locus YDR388W, active compounds read low 0.992 | locus YDR392W, strain spt3, active compounds read low 1.04 | locus YDR502C, strain sam2, active compounds read low 0.989 | locus YEL003W, strain gim4, active compounds read low 0.999 | locus YEL037C, strain rad23, active compounds read low 0.998 | locus YEL061C, strain CIN8 (second series), active compounds read low 1 | locus YEL061C, strain CIN8, active compounds read low 1.01 | locus YER015W, strain faa2, active compounds read low 1.01 | locus YER016W, strain bim1, active compounds read low 1.02 | locus YER110C, active compounds read low 0.988 | locus YER111C, strain swi4, active compounds read low 0.998 | locus YER155C, strain BEM2 (second series), active compounds read low 1.02 | locus YER155C, strain BEM2, active compounds read low 1 | locus YER167W, strain BCK2, active compounds read low 1.01 | locus YFR010W, strain ubp6, active compounds read low 0.983 | locus YGL078C, strain dbp3, active compounds read low 0.987 | locus YGL086W, strain mad1, active compounds read low 0.998 | locus YGL167C, strain pmr1, active compounds read low 1 | locus YGL173C, strain kem1, active compounds read low 1 | locus YGL227W, strain vid30, active compounds read low 1.01 | locus YGL240W, strain doc1, active compounds read low 1 | locus YGL248W, strain PDE1, active compounds read low 1.01 | locus YGL253W, strain hxk2, active compounds read low 1.01 | locus YGR078C, strain PAC10, active compounds read low 1.01 | locus YGR135W, strain pre9, active compounds read low 0.983 | locus YGR252W, strain gcn5, active compounds read low 0.981 | locus YHR013C, strain ard1, active compounds read low 1.04 | locus YHR027C, strain rpn1, active compounds read low 1.02 | locus YHR030C, strain SLT2, active compounds read low 1.01 | locus YHR079C, strain IRE1 (second series), active compounds read low 0.991 | locus YHR079C, strain IRE1, active compounds read low 1 | locus YHR094C, strain hxt1, active compounds read low 0.986 | locus YHR129C, strain ARP1, active compounds read low 1 | locus YHR142W, strain chs7, active compounds read low 1.01 | locus YHR200W, strain rpn10, active compounds read low 0.986 | locus YIL066C, strain RNR3, active compounds read low 1.02 | locus YIL073C, strain SPO22, active compounds read low 1.03 | locus YIL125W, strain kgd1, active compounds read low 0.987 | locus YIR030C, strain dcg1, active compounds read low 0.994 | locus YJL092W, strain hpr5, active compounds read low 1.01 | locus YJL095W, strain BCK1 (second series), active compounds read low 1.01 | locus YJL095W, strain BCK1, active compounds read low 1.02 | locus YJL115W, strain asf1, active compounds read low 0.999 | locus YJL129C, strain trk1, active compounds read low 1.02 | locus YJL134W, strain LCB3, active compounds read low 1 | locus YJL154C, strain vps35, active compounds read low 1.01 | locus YJL164C, strain tpk1, active compounds read low 0.993 | locus YJL166W, strain qcr8, active compounds read low 0.988 | locus YJL168C, strain set2, active compounds read low 0.986 | locus YJL187C, strain SWE1 (second series), active compounds read low 1.02 | locus YJR043C, strain POL32, active compounds read low 1.02 | locus YJR066W, strain TOR1, active compounds read low 0.954
